Over roughly 68,000 sequences, “fluorescence intensity (a.u.)” has its median near 9,100; the highest 2% begin near 16,000. This excerpt belongs to a sample that is enriched for the highest values.

Sequence of OsWRKY34 (Q0JBA9 entry or part of it): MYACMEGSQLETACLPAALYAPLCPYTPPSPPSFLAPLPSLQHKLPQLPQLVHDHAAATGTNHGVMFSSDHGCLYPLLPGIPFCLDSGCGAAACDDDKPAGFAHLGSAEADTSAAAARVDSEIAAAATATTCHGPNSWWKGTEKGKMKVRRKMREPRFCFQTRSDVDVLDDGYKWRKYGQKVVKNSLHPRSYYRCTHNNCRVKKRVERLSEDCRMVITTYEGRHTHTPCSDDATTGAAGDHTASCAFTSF

The target of this test is OsWRKY34 (Oryza sativa, UniProt Q0JBA9 1-250). The test can be described thus: protein-binding microarray (RPBM); PBS, 2% BSA, 51.3 ng/ul salmon testes DNA, 50 uM zinc acetate, 200 nM TF, 25 C, 1 h; high values mean tight binding. The conditions noted are these: protein: recombinant; tags: N-terminal polyhistidine and DsRed monomer fusion (pET32a); label: CyDye5-dUTP incorporated in the synthesized complementary strand; 3' TTTTT single-stranded linker to array surface; dsDNA, one strand shown. In short, it runs like this:
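Binding signal is defined as the fluorescence intensity of each feature in arbitrary units, read on an Axon 4000B scanner. Transcription factors with N-terminal polyhistidine and DsRed fusions came from E. coli BL21-CodonPlus and were purified on Ni–NTA. They were incubated at 200 nM for 1 h at 25 °C on a custom Agilent array that had been made double-stranded with Cy5-dUTP, with 50 µM zinc acetate present, and the array was washed.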
Take “TTCATGTCAGAATCCTATGTTTTTCCTATTCCTTTGTTTTCGGAGTCACCTAGTGCAG”: the binding signal is 11000 fluorescence intensity (a.u.).
The figure for “TGGTGACGATGGTGATGTTCTTGTTGTTGGTTTTTCCTTTCGGAGTCACCTAGTGCAG” is 9530 fluorescence intensity (a.u.); for “TGGTCAAGCCCTTTTTGATCTTTTTTTTTCTGTCTCATGCCGGAGTCACCTAGTGCAG” it is 9610 fluorescence intensity (a.u.); for “ATTACCACTGATGCTGCTTGGTTCGCAATACTTGCTTCTTCGGAGTCACCTAGTGCAG” it is 9730 fluorescence intensity (a.u.).
For “GTATGGTACAGCACATTTCTCTGTTCAAGTGTTCATTATGCGGAGTCACCTAGTGCAG” the value was 8610 fluorescence intensity (a.u.).
For “AACAATCACCTAGGCTAAATGTTACTTCCTCCGTTTCACACGGAGTCACCTAGTGCAG”, the binding signal is 9190 fluorescence intensity (a.u.).
The figure for “TTGTCTCCTATCTTGTGCCGTGCCTTCTTAAACCATTGCTCGGAGTCACCTAGTGCAG” is 8610 fluorescence intensity (a.u.).
The figure for “CATCTTCGCAGCAACTCAGTCATCAGCCCATAGCCATTTACGGAGTCACCTAGTGCAG” is 8950 fluorescence intensity (a.u.); for “TGGTGGGTGCATTGTTGTTCACATTCCGGATCCCTGCATCCGGAGTCACCTAGTGCAG” it is 9220 fluorescence intensity (a.u.); for “GGCGCTTCTAGGGTTTGGTGGGGTTCGGGCGGGCGCGCCGCGGAGTCACCTAGTGCAG” it is 15600 fluorescence intensity (a.u.).
With “TTCTTGGTTTTGAGTTCTCTTCTCGGTTTTCTCTTTAGCGCGGAGTCACCTAGTGCAG”, the binding signal was 9000 fluorescence intensity (a.u.).
In the case of “GGCGGCGGCGGCGGCGGTGGTGGTGAGGAGGAGGAGGAGGCGGAGTCACCTAGTGCAG”, the binding signal is 10700 fluorescence intensity (a.u.).
For the sequence “AATCTTTTATACATATAATCCCTCCGTTTCTAAATATTTACGGAGTCACCTAGTGCAG”, the binding signal was 8110 fluorescence intensity (a.u.).
The figure for “TTTCTTCTTCTCGTCTCTTCTCGCCGCCGCCGCCGCAATGCGGAGTCACCTAGTGCAG” is 9300 fluorescence intensity (a.u.).
For “TGCAATTCGTACTTTTTCCTACAATTAAACAGCTACATGTCGGAGTCACCTAGTGCAG”, the binding signal is 9500 fluorescence intensity (a.u.).
“AGGGTTGTGATTGGTTGGGAAGAGAATGTTGGTAGATAAGCGGAGTCACCTAGTGCAG”: the binding signal is 9400 fluorescence intensity (a.u.).
The figure for “GGAGGGCGGTGGCGAGGGCGGCGGTGGCGCGGATGCTGGACGGAGTCACCTAGTGCAG” is 8960 fluorescence intensity (a.u.).
The figure for “CTGGTCGTCGCTGCTCCGCGTGCCGGTCGGGGTGGGTGGGCGGAGTCACCTAGTGCAG” is 20100 fluorescence intensity (a.u.); for “CCTTAATGCTCGAGATATACTAATACTACTCCCTTTGTTTCGGAGTCACCTAGTGCAG” it is 10400 fluorescence intensity (a.u.); for “TTTTCTTTCCTTTATTATTTTCTTTATCCTTTTTTTCTCCCGGAGTCACCTAGTGCAG” it is 9250 fluorescence intensity (a.u.).
For “AGTAAGAGATCTCAAATTGATATGGGTTCTTGTTTTATATCGGAGTCACCTAGTGCAG” the value was 8150 fluorescence intensity (a.u.); for “CTGCACTGTTTGCCTCAGTTGGGTTGGTTTGGTTTGGTTGCGGAGTCACCTAGTGCAG”, 48200 fluorescence intensity (a.u.).
For “AGGAGGGGTATTGTTGCTAATCTTGATTGTTTTACTCTTGCGGAGTCACCTAGTGCAG”, the binding signal is 17000 fluorescence intensity (a.u.).
The figure for “AGTACTCCTCCGTTCTAAATTAGATGTCGTTTTGATTTTTCGGAGTCACCTAGTGCAG” is 8570 fluorescence intensity (a.u.); for “GTGTCTTGTACATGTCTTCGTTTCTTCCTTTCTCATTTCACGGAGTCACCTAGTGCAG” it is 10900 fluorescence intensity (a.u.); for “CGGGTGGGGATGGGCTGGATCTGGATTGATTGGGAGTGTTCGGAGTCACCTAGTGCAG” it is 15200 fluorescence intensity (a.u.).
On to “TATTTGACGTCGTTGACTTTTTAAAACATGTTTGACCATTCGGAGTCACCTAGTGCAG”, for which the binding signal was 30200 fluorescence intensity (a.u.).
Turning to “CTAAATGTTTGACACCGTTGACTTTTTTAAATATGTTTGACGGAGTCACCTAGTGCAG”, the binding signal was 23300 fluorescence intensity (a.u.).
The figure for “GTCTACTATCCTCTTTCATTGTCTTTTTGTTGGTTGGTTTCGGAGTCACCTAGTGCAG” is 17600 fluorescence intensity (a.u.).
With “AGGTGGTGGTGGAGGTGGAGGTGGCGGTGGAGGTGGAGGGCGGAGTCACCTAGTGCAG”, the binding signal was 38600 fluorescence intensity (a.u.).
The figure for “CATTTTTGTTTTTTACTGGGAGATTTTTTTTCCTTTTTCTCGGAGTCACCTAGTGCAG” is 11200 fluorescence intensity (a.u.); for “AAAAATATTTGACAGCGTTGACTTTTTAGTGCGTATTTGACGGAGTCACCTAGTGCAG” it is 42800 fluorescence intensity (a.u.); for “GCCGTTGACTTTTTTAAACATGTTTGACCGTTCGTCTTATCGGAGTCACCTAGTGCAG” it is 45200 fluorescence intensity (a.u.).
For “GTTTAGTTGATTTCAGGGCCAGTTCTTGTGGGGTTTTCAACGGAGTCACCTAGTGCAG” the value was 8490 fluorescence intensity (a.u.); for “TACCCTTTTTTTGGGTAGGGTGGGTTGGATTTATTTATTTCGGAGTCACCTAGTGCAG”, 12300 fluorescence intensity (a.u.); for “TCTTGTGCAGGGGTTGATTTTTCAGTGTATAGGGGTATGACGGAGTCACCTAGTGCAG”, 16800 fluorescence intensity (a.u.).
For “TGATTGTGTTTGTAGACTTGGTTGGTATTGTTGAACGGATCGGAGTCACCTAGTGCAG” the value was 11800 fluorescence intensity (a.u.); for “AGAATGTTTGCTCAAAGTATGTTTTTGTCATCTGTTTTTCCGGAGTCACCTAGTGCAG”, 8800 fluorescence intensity (a.u.); for “CCACCTCGTTTTATGTAAAACACTTAATCTTCAACTTCAGCGGAGTCACCTAGTGCAG”, 8860 fluorescence intensity (a.u.).
Turning to “CACTGCCACTCGCCACCCAGCTCCGTCCTATGCCTCCGCGCGGAGTCACCTAGTGCAG”, the binding signal was 12400 fluorescence intensity (a.u.).
The figure for “TTATCTAGATTCGTATTACTAGGATGTGTCTCGTTCAACCCGGAGTCACCTAGTGCAG” is 8780 fluorescence intensity (a.u.).
Take “AATGTATGACACCGTTGACTTCTTGACCAACGTTTAACCACGGAGTCACCTAGTGCAG”: the binding signal is 18700 fluorescence intensity (a.u.).
The figure for “GTGGTGGGTGGTGGCCGCGCTGCTGCGCGGTGGGTCGCATCGGAGTCACCTAGTGCAG” is 11400 fluorescence intensity (a.u.); for “CAGCGACGGTGGGGAGGTGGGCGTGGGCGGTTGCCGGCGGCGGAGTCACCTAGTGCAG” it is 11200 fluorescence intensity (a.u.); for “GATTGGTTGAAAATGTTTCTATTCTTAATGAATATCCTATCGGAGTCACCTAGTGCAG” it is 8080 fluorescence intensity (a.u.).
Consider “GCAGTTTCAGTGTGTGTTTGGTTGCAAGTTGTTGCATCTGCGGAGTCACCTAGTGCAG”, for which the binding signal was 8410 fluorescence intensity (a.u.).
The figure for “CGGGGAAGGAGAGGGGCGTTAGGGAGGAGGGGCGCACAGACGGAGTCACCTAGTGCAG” is 16800 fluorescence intensity (a.u.); for “CTACCCTATGCTATGAGACCGCTCTTATTCCGGGGTTTAACGGAGTCACCTAGTGCAG” it is 9760 fluorescence intensity (a.u.); for “ACACTACCTTAAAGAAACATCAGTGACATCTCCATCACTCCGGAGTCACCTAGTGCAG” it is 8750 fluorescence intensity (a.u.).
With “GACACATGAACTTTCAATTTTTCTATCACATCGTTCTAATCGGAGTCACCTAGTGCAG”, the binding signal was 8150 fluorescence intensity (a.u.).
The figure for “CATGTCCAACTTTAATTGTTCGTCTTTTTTTTGAAAAAACCGGAGTCACCTAGTGCAG” is 8630 fluorescence intensity (a.u.).
The figure for “GAATTTTTTTTTATCATCTTTGACGGGCACACAAATTTTACGGAGTCACCTAGTGCAG” is 8140 fluorescence intensity (a.u.); for “TTTGACACCGTTGATTTTTTAATATGTGTTTGACCATTCGCGGAGTCACCTAGTGCAG” it is 9260 fluorescence intensity (a.u.).
The figure for “CCTTGTACCTCTGTCCAGATTCATTGTACTAAGATATGTCCGGAGTCACCTAGTGCAG” is 8540 fluorescence intensity (a.u.).

Values taken from PMC7819943, “Rice protein-binding microarrays: a tool to detect cis-acting elements near promoter regions in rice”.
